High-throughput results as filed in PubChem.
Shown is part of a subset that was picked to be rich in hits.
RECQ1 inh-1 = inhibitors of human RECQ1 DNA helicase | P46063 | RECQ1 DNA unwinding, red fluorescence kinetic read | Potency, µM (series often up to 57.3 µM), without a hit: at the top dose activity, negative = inhibition, usual class: inhibitors | actives 0.54% (n = 240,000) | AID 2549;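 further: plate controls were vehicle for no effect and no enzyme for full effect; nearly all actives have a fitted effect of over 30% in size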
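50 nM RECQ1T1 preincubated 15 min with compound in Tris pH 8.0 buffer with MgCl2, DTT, Tween-20 and 2.5 ug/ml poly(dI-dC); started with 200 nM TAMRA/BHQ-2 forked duplex and 2 mM ATP. Unwinding read as fluorescence (525/598 nm), two reads 2 h apart.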
KDM4E inh = JMJD2E (human) inhibition; JMJD2E catalytic domain, FDH-coupled NADH fluorescence (FDH is formaldehyde dehydrogenase); Potency, µM (series often up to 57.1 µM), without a hit: at the top dose activity change, negative = inhibition, most hits filed as inhibitors; AID 2147; actives 1.6% (n = 230,000); active means well fitted inhibition curve with a large enough effect, not every such curve was filed as active; inconclusive means small, poorly fitted or top-dose-only effect, or another doubt; inactive means no such curve, though single readings can be large or run the other way;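 further: 0% = wells with enzyme and -100% = buffer wells without enzyme; nearly all actives have a fitted effect of over 50% in size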
KAT2A inh = blocks human GCN5L2 histone acetyltransferase; GCN5L2 HAT assay, ThioGlo1 CoA-SH fluorescence; Q92830; actives 0.21% (n = 390,000); Potency, µM (top dose mostly 58.9 µM), for inactives: at the top dose activity change, negative = inhibition, usual class: inhibitors; AID 504327
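Titration-based screen in which CoA formation is detected via maleimide probe ThioGlo1 (50uM) turning fluorescent on thiol reaction; substrates H3(1-25) 75uM and acetyl-CoA 70uM, GCN5L2 20nM, 20 min incubation at room temperature.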
BLM inh-1 = Bloom syndrome helicase (human) inhibition; actives 0.2% (n = 350,000); AID 2528; recombinant BLM DNA unwinding, fluorescence dequenching; Potency, µM (titrated, usually from 56.1 µM), without a hit: at the top dose activity change, negative = inhibition, usual class: inhibitors; P54132;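 further: plate controls were vehicle for no effect and no enzyme for full effect; nearly all actives have a fitted effect of over 35% in size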
L3MBTL1 block = inhibitors of human L3MBTL1 | Q9Y468 | AlphaScreen L3MBTL1–H3K9me1 peptide binding | Potency, µM (top dose mostly 57.1 µM), inactives show at the highest dose activity, negative = inhibition, actives largely listed as inhibitors | actives 0.66% (n = 230,000) | AID 485360; further: nearly all actives have a fitted effect of over 60% in size
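AlphaScreen assay: L3MBTL1 (50 nM final) was preincubated 30 min at room temperature with biotinylated H3(1-15)K9me1 peptide (75 nM final), then 30 min with library compounds; streptavidin donor and nickel chelate acceptor beads (10 ug/mL final) added, 30 min dark.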
APE1 inh = APE1 (human) endonuclease inhibition; Potency, µM (doses to about 65.8 µM), inactives show at the top dose activity change, negative = inhibition, most hits filed as inhibitors; actives 0.35% (n = 350,000); recombinant APE1, TAMRA/BHQ-2 abasic DNA cleavage fluorescence;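 further: plate controls were vehicle for no effect and reference inhibitor for full effect; nearly all actives have a fitted effect of over 55% in size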
Target sequence (P27695 whole entry, looked up): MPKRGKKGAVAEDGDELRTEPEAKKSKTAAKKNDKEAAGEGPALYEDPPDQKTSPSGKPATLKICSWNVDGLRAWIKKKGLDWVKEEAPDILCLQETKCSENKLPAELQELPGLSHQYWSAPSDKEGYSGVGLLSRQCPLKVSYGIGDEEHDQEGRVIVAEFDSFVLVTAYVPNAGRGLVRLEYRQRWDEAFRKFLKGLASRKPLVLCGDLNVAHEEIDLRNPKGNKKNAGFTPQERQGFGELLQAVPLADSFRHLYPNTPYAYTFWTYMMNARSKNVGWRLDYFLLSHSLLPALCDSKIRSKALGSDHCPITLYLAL
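Endonuclease cleavage of a quenched abasic-site DNA duplex (50 nM) by APE1 (0.75 nM) was tracked by TAMRA dequenching. Compounds were preincubated with enzyme 15 min at room temperature; data normalized to buffer-only and DMSO wells plus NSC13755 control.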
BLM inh-2 = confirmation of inhibitors of human Bloom syndrome helicase BLM; BLM DNA unwinding, fluorescence quenching, biochemical; Potency, µM, inactives show max response, negative = inhibition, actives largely listed as inhibitors; AID 2585; shares compounds with BLM inh-1; actives 40% (n = 220);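 further: strand separation dequenches TAMRA so unwinding raises red fluorescence; series mostly up to about 69 µM; nearly all actives have a fitted effect of over 45% in size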
RECQ1 inh conf = confirmation of human RECQ1 helicase inhibitors; AID 2708; shares compounds with RECQ1 inh-1; Potency, µM (doses to about 229 µM), without a hit: at the top dose activity change, negative = inhibition, hits mostly inhibitors; RECQ1 helicase DNA unwinding, fluorescence; actives 28% (n = 610); further: nearly all actives have a fitted effect of over 45% in size
ADP FP counter = displaces ADP in a fluorescence polarization counter-screen for RECQ1 hits | actives 27% (n = 530) | Potency, µM (titrated, usually from 228 µM), for inactives: at the highest dose activity change, negative = inhibition, most hits filed as inhibitors | AID 2711 | ADP fluorescence polarization displacement counterscreen | shares compounds with RECQ1 inh-1; further: nearly all actives have a fitted effect of over 45% in size
RECQ1 inh-2 = blocks human RECQ1 DNA unwinding; shares compounds with RECQ1 inh-1; recombinant RECQ1 DNA unwinding, red fluorescence; Potency, µM (top dose mostly 119 µM), inactives show at the highest dose activity, negative = inhibition, actives largely listed as inhibitors; actives 15% (n = 1,100); AID 504841; further: nearly all actives have a fitted effect of over 50% in size
Active calls of the source: *; i = inactive; u = inconclusive; x = not tested or not shown; ! = not active in a repeat; [ ] = remark or other dose. Unless noted, the call rests on the fitted dose curve; in most records, active means well fitted curve in the direction sought with a large enough effect; inconclusive means small, poorly fitted or top-dose-only effect, or another doubt; inactive means no such curve, though single readings can be large; an effect the other way counts as inactive or inconclusive. Unless noted, on the % scale 0 is the no-effect control and ±100 the full control effect; potency means the concentration at half of the fitted maximal effect.

SMILES | RECQ1 inh-1 | KDM4E inh | KAT2A inh | BLM inh-1 | L3MBTL1 block | APE1 inh | BLM inh-2 | RECQ1 inh conf | RECQ1 inh-2 | others
CCOc1ccc(C(=O)Nc2ccc(-c3nc4ccccc4[nH]3)cc2)cc1[N+](=O)[O-] | 7.9µM* | -2% | -3% | -15% | -5% | 0% | u | u | u
CN(C)c1ccc(NC(=O)CN2CCC(NC(=O)C3CCCCC3)CC2)cc1 | x | x | 1% | 1% | x | 13% | x | x | x
Cc1cc(C(=O)COC(=O)c2cccn2C)c(C)n1Cc1ccco1 | u | -13% | -18% | -18% | -57% | u | x | x | -18%
Cc1[nH]c2ccccc2c1/C=N/NC(=O)c1cccc([N+](=O)[O-])c1 | 1.6µM* | 3% | -8% | -8% | 2% | -11% | u | u | x | ADP FP counter=41%[91.9 µM]
CC(=O)Nc1cc2c(s1)c1cnn(Cc3ccccc3F)c(=O)c1n2C | x | x | -8% | x | 13% | u | x | x | x
CC(C)(C)n1ncc2c(=O)n(Cc3cccc(OC(F)F)c3)cnc21 | x | x | x | x | x | -8% | x | x | x
COC(=O)c1ccc(C(=O)OC)c(NC(=O)CSc2n[nH]c(N)n2)c1 | x | x | 0% | x | 5% | -4% | x | x | x
CCOC(=O)c1sc2nc3c(SCC(=O)O)cc(C(=O)c4cc(F)ccc4O)cn3c(=O)c2c1C | u | u | -25% | 22µM* | -22% | 8.9µM* | 32µM* | x | 7%
O=C(/C=C/c1ccc(Br)cc1)c1ccc(NC(=O)c2ccco2)cc1 | 4µM* | -4% | -3% | -18% | -5% | 17% | 27µM* | u | u
Cc1ccc(O)c(N=Nc2ccc(S(=O)(=O)N3CCOCC3)cc2)c1 | i | 5% | -13% | -3% | -20% | 8% | x | x | x
Cc1c2oc3c(C)ccc(C(=O)N[C@@H]4C(=O)N[C@H](C(C)C)C(=O)N5CCC[C@H]5C(=O)N(C)CC(=O)N(C)[C@@H](C(C)C)C(=O)O[C@@H]4C)c3nc-2c(C(=O)N[C@@H]2C(=O)N[C@H](C(C)C)C(=O)N3CCC[C@H]3C(=O)N(C)CC(=O)N(C)[C@@H](C(C)C)C(=O)O[C@@H]2C)c(N)c1=O | 3.5µM* | x | -6% | u | x | 13µM*! | u | 1.4µM* | x
Cc1nc2cc(-c3ccsc3-n3c(C)ccc3C)[nH]n2c(=O)c1Cl | 2.8µM* | u | u | 16µM* | x | u | u | 40µM* | u | ADP FP counter=32µM*
Cc1ccc2cccc(NC(=O)c3ccc(-c4ccc(Br)cc4)o3)c2n1 | x | x | -1% | -5% | x | x | x | x | x
O=c1c(-c2cc(F)cc(F)c2)nc2cnc(N3CCNCC3)nc2n1Cc1ccc(F)cc1 | u | x | -21% | 35µM* | x | u | u | x | u
